# In PubChem BioAssay (EPA / NIEHS):
# Results filed as inconclusive are left out. The source made the active and inactive calls. How the source made its calls: active means hit-call score of the fitted dose curve at least 0.9, where 1 is the maximum; inconclusive means response in the unintended direction; inactive means score below 0.9.
# Key:
# [1] = ACEA_AR_agonist_AUC_viability: ACEA Biosciences xCELLigence Real-Time Cell Analysis on Androgen Receptor Agonism for Viability (AID 2283775);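 on AC50: viability read 80 hours after compound addition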
# Method in brief: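 Read-out is area under the impedance curve at 80 h post-dose in 22Rv1 cells, with DMSO as baseline and signal loss taken as reduced viability. Compounds ran in duplicate from 100 uM final.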
# [2] = tested on: Thyroperoxidase (TPO), gene 54314; test: CCTE_Simmons_AUR_rTPO: CCTE's Amplex UltraRed Assay for Thyroperoxidase (TPO) Inhibition, Simmons Lab (AID 2283662);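 on AC50: potency for loss of signal meaning inhibition of peroxidase activity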
# Method in brief: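 Rat thyroid microsomes (5 ug protein) with 25 uM Amplex UltraRed and 300 uM H2O2 in 200 mM phosphate buffer, 30 min at 37C in dark; fluorescence 544/590 nm. Eight concentrations, 5 nM–87.5 uM final, 0.5% DMSO, triplicate biological replicates.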
# [3] = CCTE_Simmons_CellTiterGLO_HEK293T: Viability Assessment in CCTE's Assays for Thyroperoxidase (TPO) Inhibition, Simmons Lab (AID 2283665);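 on AC50: cells exposed to compound for 24 h before readout; actives reduce ATP signal below DMSO vehicle meaning cytotoxicity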
# Method in brief: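 Cytotoxicity counter-screen: human HEK293T cells in low-serum (1% FBS) medium receive test chemical, 5 nM to 87.5 uM final, for 24 h; ATP is quantified by luciferase luminescence.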
# [4] = molecular target: Luciferin 4-monooxygenase (Photinus pyralis) (UniProt P08659); test: CCTE_Simmons_QuantiLum_inhib_2: CCTE's Firefly Luciferase Inhibition Assay, Simmons Lab (AID 2283767);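 on AC50: potency for inhibitors that lower luciferase luminescence relative to DMSO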
# Method in brief: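 Counter-screen for nonspecific enzyme inhibition: purified firefly luciferase incubated 30 min at 37C with chemicals up to 87.5 uM final, then luminescence measured after luciferin/dATP injection; activity fitted against DMSO baseline.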
# [5] = ACEA_AR_antagonist_AUC_viability: ACEA Biosciences xCELLigence Real-Time Cell Analysis on Androgen Receptor Antagonism for Viability (AID 2283776);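 further: area under impedance growth curve at 80 h after dosing as viability; hits lower the growth signal relative to DMSO meaning cytotoxicity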
# Method in brief: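 22Rv1 human prostate cancer cells were seeded on electrode plates, monitored overnight, then exposed to eight 1:4 dilutions from 100 uM final. Impedance-based growth kinetics at 80 h gave an AUC viability endpoint normalized to DMSO.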
# [6] = molecular target: zebrafish Estrogen Receptor (ESR1), esr1 (gene 259252) (UniProt P57717); test: ATG_zfER1_XSP1: Attagene TRANS-FACTORIAL Multi-Species (XSP1) HepG2 Assay for zebrafish Estrogen Receptor (ESR1) (AID 2283772)
# Method in brief: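 Readout: fluorescent reporter mRNA, RT-PCR plus FAM labelling, HpaI digest, capillary electrophoresis; gain-of-signal fit vs DMSO. HepG2, transient multi-reporter TRANS (NR-GAL4 chimera), 24 h chemical exposure, 3 nM 6-alpha-fluorotestosterone co-added.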
# [7] = tested on: zebrafish Estrogen Receptor (ESR2B), gene 317733; test: ATG_zfER2b_XSP1: Attagene TRANS-FACTORIAL Multi-Species (XSP1) HepG2 Assay for zebrafish Estrogen Receptor (ESR2B) (AID 2283773)
# Method in brief: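 HepG2 cells transiently transfected with GAL4-UAS reporter units for chimeric zebrafish ER2b-Gal4, with 3 nM 6-alpha-fluorotestosterone present; reporter mRNA measured 24 h after dosing by RT-PCR and capillary electrophoresis, gain versus DMSO.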
# [8] = tested on: frog Estrogen Receptor (ESR2), gene 100174814; test: ATG_frER2_XSP1: Attagene TRANS-FACTORIAL Multi-Species (XSP1) HepG2 Assay for frog Estrogen Receptor (ESR2) (AID 2283774)
# Method in brief: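 HepG2 cells transiently transfected with GAL4-UAS reporter units expressing chimeric frog ER-Gal4; 3 nM 6-alpha-fluorotestosterone present. After 24 h dosing, reporter mRNA quantified by RT-PCR and capillary electrophoresis; gain-of-signal fitted relative to DMSO.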
# [9] = tested on: frog Estrogen Receptor (ESR1), gene 398734; test: ATG_frER1_XSP1: Attagene TRANS-FACTORIAL Multi-Species (XSP1) HepG2 Assay for frog Estrogen Receptor (ESR1) (AID 2283777)
# Method in brief: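 HepG2 cells transiently transfected with frog ER–GAL4 chimera and GAL4-UAS reporter, with 3 nM 6-alpha-fluorotestosterone present; 24 h dosing, reporter mRNA quantified by RT-PCR and capillary electrophoresis, gain of signal versus DMSO.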
# [10] = tested on: zebrafish Estrogen Receptor (ESR2A), gene 317734; test: ATG_zfER2a_XSP1: Attagene TRANS-FACTORIAL Multi-Species (XSP1) HepG2 Assay for zebrafish Estrogen Receptor (ESR2A) (AID 2283778)
# Method in brief: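 HepG2 cells transiently transfected with GAL4-UAS reporter units driven by a zebrafish ESR2A–Gal4 chimera; 24 h compound exposure with 3 nM 6-alpha-fluorotestosterone present. Reporter mRNA measured by RT-PCR with fluorescent capillary electrophoresis, fitted positive versus DMSO.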
# [11] = molecular target: chicken Estrogen Receptor (ESR1), ESR1 (gene 396099) (UniProt P06212); test: ATG_chERa_XSP1: Attagene TRANS-FACTORIAL Multi-Species (XSP1) HepG2 Assay for chicken Estrogen Receptor (ESR1) (AID 2283779)
# Method in brief: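 HepG2 cells transiently transfected with GAL4-UAS reporter units for chimeric chicken ERα-Gal4, dosed 24 h with 3 nM 6-alpha-fluorotestosterone present. Reporter mRNA by RT-PCR and capillary electrophoresis; gain-of-signal fit versus DMSO.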
# Luciferin 4-monooxygenase (Photinus pyralis), sequence (P08659 whole entry, looked up): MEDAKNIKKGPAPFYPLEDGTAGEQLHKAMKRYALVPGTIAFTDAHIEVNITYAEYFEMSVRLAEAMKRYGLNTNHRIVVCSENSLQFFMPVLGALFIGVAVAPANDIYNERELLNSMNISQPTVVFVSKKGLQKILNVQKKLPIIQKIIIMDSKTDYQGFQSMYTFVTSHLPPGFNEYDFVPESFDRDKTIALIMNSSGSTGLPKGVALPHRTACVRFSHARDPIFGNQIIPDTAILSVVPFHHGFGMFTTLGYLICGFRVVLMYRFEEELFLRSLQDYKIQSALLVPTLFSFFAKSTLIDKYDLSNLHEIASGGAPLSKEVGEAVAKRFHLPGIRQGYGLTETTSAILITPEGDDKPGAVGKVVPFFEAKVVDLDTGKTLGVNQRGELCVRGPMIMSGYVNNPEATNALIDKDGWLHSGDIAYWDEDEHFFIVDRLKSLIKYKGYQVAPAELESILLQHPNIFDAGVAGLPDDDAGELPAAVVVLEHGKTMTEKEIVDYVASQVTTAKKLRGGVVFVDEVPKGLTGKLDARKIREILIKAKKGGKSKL
# zebrafish Estrogen Receptor (ESR1), esr1 (gene 259252), sequence (P57717 whole entry, looked up, the tested form may be a part): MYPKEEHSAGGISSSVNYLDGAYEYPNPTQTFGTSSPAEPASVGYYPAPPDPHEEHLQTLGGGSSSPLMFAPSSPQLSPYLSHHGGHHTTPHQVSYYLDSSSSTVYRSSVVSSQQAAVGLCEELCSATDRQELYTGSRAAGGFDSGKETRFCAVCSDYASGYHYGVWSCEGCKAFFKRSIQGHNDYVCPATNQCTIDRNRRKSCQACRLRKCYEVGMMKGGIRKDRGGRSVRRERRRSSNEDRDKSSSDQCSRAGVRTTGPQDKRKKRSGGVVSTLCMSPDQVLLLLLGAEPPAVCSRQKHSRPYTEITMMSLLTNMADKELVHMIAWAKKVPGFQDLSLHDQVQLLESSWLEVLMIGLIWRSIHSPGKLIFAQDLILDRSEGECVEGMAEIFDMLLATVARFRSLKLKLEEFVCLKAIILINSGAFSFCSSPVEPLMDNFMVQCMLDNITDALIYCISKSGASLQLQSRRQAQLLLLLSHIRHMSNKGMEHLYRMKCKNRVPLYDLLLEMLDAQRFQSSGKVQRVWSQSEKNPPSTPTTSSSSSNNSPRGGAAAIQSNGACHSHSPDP
# chicken Estrogen Receptor (ESR1), ESR1 (gene 396099), sequence (P06212 whole entry, looked up, the tested form may be a part): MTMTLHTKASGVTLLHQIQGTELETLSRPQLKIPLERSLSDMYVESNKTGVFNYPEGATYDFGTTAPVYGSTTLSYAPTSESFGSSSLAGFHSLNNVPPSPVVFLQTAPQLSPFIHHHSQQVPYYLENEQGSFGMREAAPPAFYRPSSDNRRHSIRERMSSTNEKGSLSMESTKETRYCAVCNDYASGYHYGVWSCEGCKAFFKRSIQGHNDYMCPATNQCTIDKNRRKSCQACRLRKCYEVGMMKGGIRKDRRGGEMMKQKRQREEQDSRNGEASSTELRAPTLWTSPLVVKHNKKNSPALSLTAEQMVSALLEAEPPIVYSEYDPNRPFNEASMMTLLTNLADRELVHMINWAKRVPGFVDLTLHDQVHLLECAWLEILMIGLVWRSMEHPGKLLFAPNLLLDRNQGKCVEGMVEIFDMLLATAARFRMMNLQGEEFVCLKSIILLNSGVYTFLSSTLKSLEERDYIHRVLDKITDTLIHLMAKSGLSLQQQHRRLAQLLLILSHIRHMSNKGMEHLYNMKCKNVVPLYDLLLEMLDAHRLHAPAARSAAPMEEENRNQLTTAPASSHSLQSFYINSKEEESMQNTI
compound,measurement,setting,value
C=CC(C)(O)CCC=C(C)CCC=C(C)C (centres undefined),outcome,[1],inactive
O=C(Cl)c1cccc(C(=O)Cl)c1,AC50,[2],7 µM (active)
same,outcome,[3],inactive
same,outcome,[4],inactive
same,AC50,[5],8.27 µM (active)
CCCCCCCCCCCCN,outcome,[1],inactive
CCCCCCCCCCC(CO)CCCCCCCC (centres undefined),AC50,[1],9.96 µM (active)
O=Nc1ccc(Nc2ccccc2)cc1,outcome,[2],inactive
same,AC50,[3],84 µM (active)
same,AC50,[4],53.8 µM (active)
same,outcome,[1],inactive
same,outcome,[5],inactive
CN(C)C(=N)N=C(N)N,outcome,[6],inactive
same,AC50,[7],100 µM (active)
CSc1nc(NC2CC2)nc(NC(C)(C)C)n1,outcome,[2],inactive
same,outcome,[3],inactive
same,outcome,[4],inactive
same,outcome,[1],inactive
same,outcome,[5],inactive
O=c1cc(-c2ccccc2)oc2cc(O)cc(O)c12,AC50,[2],23 µM (active)
same,outcome,[3],inactive
same,AC50,[4],5.53 µM (active)
same,outcome,[5],inactive
Cc1ccc(C(C)C)cc1O,outcome,[2],inactive
same,outcome,[3],inactive
same,outcome,[4],inactive
same,outcome,[1],inactive
same,outcome,[5],inactive
CCCCCCCCCCCCCOS(=O)(=O)O,AC50,[2],42.6 µM (active)
same,AC50,[3],32.5 µM (active)
same,outcome,[4],inactive
same,outcome,[5],inactive
O=C1C(c2[nH]c3ccc(S(=O)(=O)O)cc3c2O)=Nc2ccc(S(=O)(=O)O)cc21,outcome,[1],inactive
CCCOCC(C)O (centres undefined),outcome,[1],inactive
CCCCc1ccc(N)cc1,AC50,[2],0.00854 µM (active)
same,AC50,[3],17.4 µM (active)
same,outcome,[4],inactive
same,outcome,[1],inactive
same,outcome,[5],inactive
CN(CCOc1ccc(CC2SC(=O)NC2=O)cc1)c1ccccn1 (centres undefined),outcome,[6],inactive
same,AC50,[7],0.0787 µM (active)
same,outcome,[8],inactive
same,AC50,[9],0.0666 µM (active)
same,outcome,[10],inactive
same,AC50,[11],0.0353 µM (active)
CC(C)c1cccc(O)c1,AC50,[2],25.9 µM (active)
same,outcome,[3],inactive
same,outcome,[4],inactive
same,outcome,[5],inactive
CC(C)=CCCC(C)CC=O (centres undefined),outcome,[2],inactive
same,outcome,[3],inactive
same,outcome,[4],inactive
same,outcome,[1],inactive
same,outcome,[5],inactive
